# Experimental data as given in article PMC4552634, “A New Set of Chemical Starting Points with Plasmodium falciparum Transmission-Blocking Potential for Antimalarial Drug Discovery” (PLoS ONE, 2015).
# Read-outs that look alike come from different tables or passages of the source. The campaign covered roughly 13,000 compounds. About 3,200 (25%) showed an effect of 50% or more. This is one part of the list.
# Tested on: P. falciparum stage V gametocytes
# Design: BacTiter-Glo ATP luminescence viability of purified stage V gametocytes in 384-well plates, per cent inhibition versus DMSO
# Settings: 48 h, 5 µM, inhibitor
Compound,% Inhibition [%],% Inhibition (% Inhibition) [%]
O=C(Nc1ccc(Oc2ccc(OC(F)(F)F)cc2)cc1)c1ccco1 [TCMDC-124049],6.868,–
Brc1cc(CNCCCNc2nc3ccccc3[nH]2)sc1Br [TCMDC-139801],12.5,–
COc1cccc(C2CCN(CCN3CCC(NC(=O)c4ccc(-c5ccc(C#N)cc5)cc4)CC3)CC2)c1 [TCMDC-138860],-1.987,–
Cc1ccc(N2C(=O)C3C(C2=O)C2(c4ccccc4)C(=O)C3(c3ccccc3)C(c3ccccc3)=C2c2ccccc2)cc1 (centres unmarked) [TCMDC-124241],-3.804,–
Cc1noc(C)c1-c1ccc2c(Nc3ccccc3C(C)(C)C)c(C(=O)NCc3ccc4c(c3)OCO4)cnc2c1.Cl [TCMDC-136353],56.26,–
CC(C)(C)c1ccccc1OCCCON1C(N)=NC(N)=NC1(C)C [TCMDC-131751],48.16,–
COC(=O)c1c(C#N)c(OC)cc(O)c1CSC[C@H](Nc1nc(-c2ccc([N+](=O)[O-])cc2)cs1)C(=O)NCCN1CCCCC1 [TCMDC-138651],-15.18,–
CCNc1cc(C(=O)N[C@@H](Cc2ccccc2)[C@H](O)CN[C@@H](C)c2cccc(OC)c2)cc(N2CCCC2=O)c1 [TCMDC-138824],-0.5109,–
CCNc1cc(C(=O)N[C@@H](Cc2cccc(Cl)c2)[C@H](O)CNC(C)CCCC(C)C)cc(N2CCCCS2(=O)=O)c1 (some centres unmarked) [TCMDC-135225],15.74,–
CC(=O)Nc1ccc(NC(=O)c2cc(-c3cc(Cl)ccc3O)n[nH]2)cc1 [TCMDC-125476],83.42,–
FC(F)(F)c1cc(C(F)(F)F)c2cc(CNCCCNc3nc4ccccc4[nH]3)[nH]c2c1 [TCMDC-139965],-11.18,–
CC(Cc1ccc(CN(CC(N)=O)Cc2ccc(CC(C)NCCc3cccc(Cl)c3)cc2)cc1)NCCc1cccc(Cl)c1 (centres unmarked) [TCMDC-139804],113.4,–
Cc1[nH]nc2cc(Nc3ccnc(Nc4cccc(CN5CCOCC5)c4)n3)ccc12 [TCMDC-138632],3.491,–
CCOC(=O)CC[C@H](NC(=O)c1ccc(NS(=O)(=O)c2ccc(-c3cnc(N)[nH]c3=O)cc2)cc1)C(=O)OCC [TCMDC-137679],3.183,–
Fc1ccc2nc(-c3ccc(-c4ccc(CN5CCCCC5)cc4)s3)[nH]c2c1 [TCMDC-133897],-55.88,–
CCN(CC)CCN(Cc1ccc(-c2ccc(C(F)(F)F)cc2)cc1)C(=O)Cn1c(CCc2cc(F)cc(F)c2)nc(=O)c2ccccc21 [TCMDC-140956],70.83,–
O=C(COC(=O)c1cccc(S(=O)(=O)N2CCc3ccccc32)c1)NNC(=O)c1cccs1 [TCMDC-124334],26.4,–
CCCc1cn2c3c(cc(C(=O)N[C@@H](Cc4ccccc4)[C@H](O)CNC4CCCCC4)cc13)N(C)S(=O)(=O)CC2 [TCMDC-135771],15.59,–
COc1ccc2nccc([C@@H](O)CN3CCC(NC(=O)C(=Cc4ccc(C#N)cc4)c4ccc(-c5ccccc5)cc4)CC3)c2c1 [TCMDC-141112],-10.17,–
Nc1cc(-c2ccc3c(N)nccc3c2)ccc1Cl [TCMDC-136895],-23.38,–
COc1ccc(C(=O)NC(c2ccc(Cl)cc2Cl)c2cc(Cl)c3cccnc3c2O)cc1 (centres unmarked) [TCMDC-125549],15.16,–
N#Cc1ccc(-c2ccc(OCC(O)CN3CCCN(C(=O)C(c4ccc5c(c4)OCO5)N4CCN(C/C=C/c5ccccc5)CC4)CC3)cc2)cc1 (centres unmarked) [TCMDC-141496],18.87,–
NC(=O)c1cccc(-n2ccc3cc(CNC4Cc5ccccc5C4)ccc32)c1 [TCMDC-133416],99.63,–

Compound,% Inhibition [%],% Inhibition (% Inhibition) [%]
c1ccc(-c2cccnn2)cc1 [TCMDC-123929],-43.62,–
Cn1ccnc1CNC(=O)c1ccc(-c2cccc(-c3nc4cc(C(F)(F)F)ccc4[nH]3)c2)cc1 [TCMDC-132357],7.087,–
N=C(N)c1ccc(-c2cc3ccc(C(=N)N)cc3[nH]2)cc1 [TCMDC-123458],53.3,–
CC(C)N1CCC(N(Cc2ccc(-c3ccc(C(F)(F)F)cc3)cc2)C(=O)Cn2c(SCc3cccc(F)c3F)nc(=O)c3ccccc32)CC1 [TCMDC-141312],121.2,–
O=C(Nc1ccc(-c2nc3ccccc3[nH]2)cc1)C1CCN(Cc2cccc(F)c2F)CC1 [TCMDC-124682],-38.06,–
Oc1ccc(CCNc2nc(N/N=C/c3ccc(Cl)cc3)nc(N3CCNCC3)n2)cc1 [TCMDC-138543],-10.01,–
O=C(CC(=O)C(F)(F)F)c1ccc2c(c1)OCO2 [TCMDC-125824],-11.59,–
CC1(C)N=C(N)N=C(N)N1OCCCOc1ccc([N+](=O)[O-])cc1 [TCMDC-131610],2.796,–
Cc1ccc(Cc2cnc(CN3CCCCC3)c(O)c2)cc1 [TCMDC-125485],30.78,–
Cc1nc2ccccc2c(=O)n1NCc1ccc(Cl)c(Cl)c1 [TCMDC-131405],15.32,–
O=C(/C=C/c1ccc(C(F)(F)F)cc1)NCCCCCN1CCCN(C(=O)Nc2ccc(Cl)c(C(F)(F)F)c2)CC1 [TCMDC-136105],-22.56,–
CC(C)(C)CCN1CCC(CNC(=O)c2cc(-c3cccc(C(F)(F)F)c3)cs2)C1 (stereo not drawn) [TCMDC-134425],78.38,–
Nc1nccc(-c2ccc3c(-c4cccc(F)c4)cnc(N)c3c2)n1 [TCMDC-134545],-1.877,–
COc1ccccc1CCNc1nc(C)cc(N[C@@H](CC(C)C)C(=O)NCc2cccc(F)c2)n1 [TCMDC-134863],80.77,–
N#Cc1c(Cl)cccc1Oc1ccc(S(=O)(=O)N2CCC(CN3CCC(c4c[nH]c5ccccc45)CC3)CC2)cc1 [TCMDC-140172],15.16,–
Oc1ccc(Cl)cc1CN1CCC(CCOC(c2ccccc2)c2ccccc2)CC1 [TCMDC-136036],7.087,–
COc1cc(CNC[C@@H](O)[C@H](Cc2ccccc2)NC(=O)c2cc(C3CCCC3)cc(N3CCCCS3(=O)=O)c2)cc(OC)c1 [TCMDC-134561],14.07,–
Oc1ccccc1CNCc1ccc(-c2cnc(N3CCCC(c4ccccc4)C3)nc2)cc1 (centres unmarked) [TCMDC-133768],-9.076,–
O=C(Cn1c(CCc2cccc(F)c2F)nc(=O)c2ccccc21)N(CCN1CCCCC1)Cc1ccc(-c2ccc(C(F)(F)F)cc2)cc1 [TCMDC-141088],27.65,–
CCc1ccc(CN2CCC(CNC(=O)c3cc(-c4cccc(F)c4)cs3)C2)cc1 (stereo not drawn) [TCMDC-134432],99.62,–
Cn1nc(-c2ccc(CN[C@@H]3CCc4ccc(O)cc43)cc2)c2cnc(NC3CCCC3)nc21 [TCMDC-135029],-22.32,–
Cc1ccc2sc(N(CCCn3ccnc3)C(=O)c3ccco3)nc2c1C [TCMDC-124922],21.61,–
CN(C)CCCN(C)C(=O)c1cc2cc(-c3ccccc3)ccc2n1S(=O)(=O)c1ccccc1 [TCMDC-139127],25.92,–

Compound,% Inhibition [%],% Inhibition (% Inhibition) [%]
Cc1cc(N[C@@H](Cc2ccccc2)C(=O)NC2CCCC2)nc(NCC2CCCCC2)n1 [TCMDC-134927],-16.19,–
O=C(Nc1cccc(-c2csc(-c3nc4ccccc4[nH]3)c2)c1)c1ccoc1 [TCMDC-132404],1.607,–
N#Cc1cccc(C(=O)NC2CCN(CCCCCNC(=O)/C=C/c3ccc(Cl)c(Cl)c3)CC2)c1 [TCMDC-135841],88.37,–
Cc1cc(NN=Cc2ccccc2F)c2ccccc2n1 [TCMDC-123982],-9.703,–
O=C(CSc1cccc[n+]1[O-])c1ccc(Cc2ncc(C(F)(F)F)cc2Cl)s1 [TCMDC-125823],10.92,–
COC(=O)/C=C/c1ccc(CC(C)NCC(O)c2cccc(C(F)(F)F)c2)cc1 (centres unmarked) [TCMDC-131448],–,-0.1444
CCN(CC)CCN(Cc1ccc(-c2ccc(C#N)cc2)cc1)C(=O)Cn1c(CCc2cccc(F)c2F)nc(=O)c2ccccc21 [TCMDC-141150],0.7472,–
Cc1ccc2c(NN=Cc3cccc(Cl)c3)cc(C)nc2c1 [TCMDC-142064],91.21,–
CCOC(=O)c1[nH]c(-c2ccccc2)nc1-n1nc(C)cc1C [TCMDC-131622],-5.185,–
CNc1cc(-c2ccc3ccnc(N)c3c2)nc(N)n1.O=CO [TCMDC-136539],29.83,–
CN(C)CCn1c(=N)n(CC(O)c2ccc(Cl)c(Cl)c2)c2ccccc21 (centres unmarked) [TCMDC-125810],59.92,–
Cc1ccc(-c2nc3ccccc3o2)cc1NCc1cc(Cc2ccccc2)ccc1O [TCMDC-125705],-21.71,–
CC(C)c1cc(N)c2cc(NC(=O)COCC(=O)Nc3ccc4nc(C(C)C)cc(N)c4c3)ccc2n1 [TCMDC-140151],20.51,–
CCCc1ccc(Nc2nc(C)cc(N(CC)CCCN3CCCCC3)n2)cc1 [TCMDC-132453],39.01,–
Nc1nccc2ccc(-c3ccc(NC(=O)Nc4cc(C(F)(F)F)ccc4F)cc3)cc12 [TCMDC-133422],80.96,–
Cc1cc(N[C@@H](CC(C)C)C(=O)NCc2cccc(F)c2)nc(NCCc2ccc(F)cc2)n1 [TCMDC-134792],53.15,–
Cc1cc(N2CCN(C3CCCCC3)CC2)nc2cccc(O)c12 [TCMDC-124411],54.36,–
CCCCn1c(Sc2ccc(C#N)c([N+](=O)[O-])c2)nnc1-c1cccc(Cl)c1 [TCMDC-135579],86.95,–
Fc1ccc2[nH]c(-c3cccc(-c4cccc(CNCc5cnn(-c6ccccc6)n5)c4)c3)nc2c1.O=C(O)C(F)(F)F [TCMDC-132976],-2.641,–
COc1ccc2nccc([C@@H](O)CN3CCC(NCc4cc5c(cc4F)SCC(=O)N5)CC3)c2n1 [TCMDC-141432],52.03,–
Cc1cc(NC(=O)NCCN2CCC(NS(=O)(=O)c3ccc(C(F)(F)F)cc3)C2)c2ccccc2n1 (centres unmarked) [TCMDC-136140],44.51,–
CCCCCCN1CCCN(Cc2ccc(C(=O)Nc3cccc(CC)c3)cc2)CC1 [TCMDC-136412],-23.63,–
